According to paper PMC8769072, “Proteome‐scale mapping of binding sites in the unstructured regions of the human proteome” (Molecular Systems Biology, 2022):

EPS15 121-215, P42566, sequence (P42566 121-215): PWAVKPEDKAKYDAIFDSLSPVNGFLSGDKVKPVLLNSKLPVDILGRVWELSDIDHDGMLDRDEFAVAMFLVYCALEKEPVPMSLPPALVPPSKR
CRK 124-198, P46108, sequence (P46108 124-198): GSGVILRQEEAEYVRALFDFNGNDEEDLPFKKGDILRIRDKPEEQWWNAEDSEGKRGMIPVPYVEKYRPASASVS

Row | Binder | selected by phage display (CRK 124-198, P46108) | selected by phage display (EPS15 121-215, P42566)
1 | PRPPELPQKRLKTLDA [WDR83, Q9BRX9] | confidence 4 (active) | –
2 | LKAIPASSSAPPLPPK [FAM110B, Q8TC76] | confidence 4 (active) | –
3 | NDNSEYVPMLPGKFLG [IRS4, O14654] | confidence 3 (active) | –
4 | VELAPILPAKKQGGRP [NPM3, O75607] | confidence 4 (active) | –
5 | GPRLPPRQPTVASPAE [SATB1, Q01826] | confidence 2 (active) | –
6 | PLLTGVSSSTNPFRPQ [GNG5, P63218] | – | confidence 3 (active)
7 | ELWKVPLPPKNITAPS [TNRC6A, Q8NDV7] | confidence 3 (active) | –
8 | FSMQEPMVPAKLGTQA [PPFIA4, O75335] | confidence 3 (active) | –
9 | NPFTPDSLLLHSSGQA [WEE1, P30291] | – | confidence 4 (active)
10 | KPMLPAKFGQPQGSPA [SIM2, Q14190] | confidence 2 (active) | –
11 | TQPPPHLPTKLVIRHG [BICRA, Q9NZM4] | confidence 3 (active) | –
12 | PSAPQLPPRDSPRALM [PPARGC1B, Q86YN6] | confidence 2 (active) | –
13 | YPDRVTQNPFIPTFGD [GRIN2B, Q13224] | – | confidence 3 (active)
14 | LMDISPFLPEKGLPST [MTCL1, Q9Y4B5] | confidence 3 (active) | –
15 | SSSAHLPPKDRPVTVF [MYO9A, B2RTY4] | confidence 2 (active) | –
16 | NPFNEEPAETVSSSDT [PLEKHM2, Q8IWE5] | – | confidence 2 (active)
17 | ADLPPKLQKMAGGAAR [KCNJ3, P48549] | confidence 4 (active) | –
18 | TPFGQVAAAGVSSNPF | – | confidence 3 (active)
19 | HANPSNPFYEALSTPS [LMTK3, Q96Q04] | – | confidence 4 (active)
20 | YTNPFSDNHQSPFLEG [PRUNE2, Q8WUY3] | – | confidence 2 (active)
21 | ESVAYHAQNNPPVPPK [ADNP, Q9H2P0] | confidence 2 (active) | –

Row | Binder | selected by phage display (CRK 124-198, P46108) | selected by phage display (EPS15 121-215, P42566)
22 | IEAKDLPAKKKYLAEL [DAB2IP, Q5VWQ8] | confidence 2 (active) | –
23 | PHSSPPPLPAKASRQL [PHLDB1, Q86UU1] | confidence 3 (active) | –
24 | IPASPGQAAPLLPKKG [NUAK2, Q9H093] | confidence 2 (active) | –
25 | PPEPLLPLKAPATQPH | confidence 2 (active) | –
26 | APPLPPREPPSKAAQE [ZNF516, Q92618] | confidence 2 (active) | –
27 | SQEALPPKKRDLPVTS [ATXN1L, P0C7T5] | confidence 3 (active) | –
28 | FPPLPEKAAALESAQE [HDLBP, Q00341] | confidence 3 (active) | –
29 | YSNNPFWNGVQTNPFL [SH3BP4, Q9P0V3] | – | confidence 2 (active)
30 | NPFLPSDSSKTSELHS [KIAA1549, Q9HCM3] | – | confidence 2 (active)
31 | TQAPPLHTATTNPFLT [MLLT10, P55197] | – | confidence 4 (active)
32 | VQEQFGGNPFATATTD [UBQLN3, Q9H347] | – | confidence 4 (active)
33 | NPFLTGLSAPSPTNPF [EPN3, Q9H201] | – | confidence 3 (active)
34 | MLGPAIPPKATPEPAI [C6orf132, Q5T0Z8] | confidence 3 (active) | –
35 | LMNFLGDSNPFNLLRM [BCL11B, Q9C0K0] | – | confidence 2 (active)
36 | TPVAIATQLPPKVSAA [EP400, Q96L91] | confidence 2 (active) | –
37 | DDTVEMPLPKKLKSVT [TPR, P12270] | confidence 2 (active) | –
38 | QIMENPFVQSMLSNPD [UBQLN1, Q9UMX0] | – | confidence 3 (active)
39 | SSSPQLPPKPSIDLTV [CTTNBP2, Q8WZ74] | confidence 2 (active) | –
40 | SSEVNIVNPFALESTI [SLC1A1, P43005] | – | confidence 2 (active)
41 | TPPPPSMPHKERYFDR [ADD3, Q9UEY8] | confidence 2 (active) | –
42 | MQDPFGGNPFTALLAG [UBQLNL, Q8IYU4] | – | confidence 3 (active)

Row | Binder | selected by phage display (CRK 124-198, P46108) | selected by phage display (EPS15 121-215, P42566)
43 | GVPALPVKNLNGTGPV [DTX1, Q86Y01] | confidence 3 (active) | –
44 | PQLLPKTSPQSAPPSS [FAM205A, Q6ZU69] | confidence 4 (active) | –
45 | PLSPGNPFSPGTPISP [WNK4, Q96J92] | – | confidence 3 (active)
46 | AAGPSVASSTNPFQTN | – | confidence 3 (active)
47 | VQDIQPALPTKGEVLL [IVL, P07476] | confidence 4 (active) | –
48 | NVLNESPVQLPPLPPR [SCIMP, Q6UWF3] | confidence 3 (active) | –
49 | PPLPEKFVVKGVVDRF [SNX30, Q5VWJ9] | confidence 3 (active) | –
50 | NPFNTPHLQLVHDGLG [SLC25A3, Q00325] | – | confidence 2 (active)
51 | ELPVSPEIPPRKSQYL [IL31RA, Q8NI17] | confidence 2 (active) | –
52 | SMELLPPELPPRIPIE [SH2B1, Q9NRF2] | confidence 4 (active) | –
53 | DSASSNPFALPNSVTP [WDR59, Q6PJI9] | – | confidence 3 (active)
54 | SAVSSVVNKFNPFDLI [PCLO, Q9Y6V0] | – | confidence 3 (active)
55 | PGLQAPPLPPRVGLPT [VPS37B, Q9H9H4] | confidence 4 (active) | –
56 | NTQPPLPFKEAHVSGH [ZNF804A, Q7Z570] | confidence 4 (active) | –
57 | NPFWNVSTQPQQLPRP | – | confidence 4 (active)
58 | PTLPPKGLAGPPASPG [KIAA1522, Q9P206] | confidence 3 (active) | –
59 | PLPPPKEVINGNIKTV [EIF3G, O75821] | confidence 3 (active) | –
60 | NPFEDDFGAPKVGVAA [PYGO2, Q9BRQ0] | – | confidence 2 (active)
61 | SSALAATLPTLPAKVY [NCF4, Q15080] | confidence 2 (active) | –
62 | TPSEADRWLEEVSKSV [NUMB, P49757] | – | confidence 3 (active)
